Source: the supplement of paper PMC10849652
The full data set covers some 7,900 targets. This sample favours those with a hit. About 0.6% of all pairs of compound and target were hits. A number with no mark means an inactive call.

Key:
Assay in all cases: log2 fold change, soluble protein after heating vs DMSO (PISA); higher = thermal stabilisation; K562 cells, 10 uM, 30 min; active = over 0.2 and 3.5 SD of the protein, either way, in both replicates (recomputed)
[1] = compound: CS(=O)(=O)c1ccc(-c2cnc(N)c(C(=O)Nc3ccccc3)n2)cc1
Procedure, shortened: (§1)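 Quantification of soluble protein used TMTpro 16plex LC-MS/MS, with channel sums equalised. Samples were the supernatant after 21,000xg for 90 min of pooled aliquots from K562 cells (2×10^6 cells/mL) treated with 10 μM compound for 30 min, heated for 3 min over 48°C-58°C, and extracted in PBS with 0.5% NP-40 at 4°C. Values, from duplicates, describe thermal stability against control samples on a log2 fold-change scale.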

crizotinib = compound: C[C@@H](Oc1cc(-c2cnn(C3CCNCC3)c2)cnc1N)c1c(Cl)ccc(F)c1Cl [crizotinib]
Procedure, shortened: as §1

[2] = compound: C[C@@H]1COCCN1C2=NC(=NC(=C2)C3(CC3)S(=O)(=O)C)C4=C5C=CNC5=CC=C4
Procedure, shortened: as §1

[3] = compound: C[C@H](C1=CC=C(C=C1)C(=O)NC2=C3C=CNC3=NC=C2)N
Procedure, shortened: as §1

duvelisib = compound: C[C@H](Nc1ncnc2nc[nH]c12)c1cc2cccc(Cl)c2c(=O)n1-c1ccccc1 [duvelisib]
Procedure, shortened: as §1

gandotinib = compound: Cc1cc(Nc2cc(CN3CCOCC3)c3nc(C)c(Cc4ccc(Cl)cc4F)n3n2)n[nH]1 [gandotinib]
Procedure, shortened: as §1

tozasertib = compound: Cc1cc(Nc2cc(N3CCN(C)CC3)nc(Sc3ccc(NC(=O)C4CC4)cc3)n2)n[nH]1 [tozasertib]
Procedure, shortened: as §1

[4] = compound: Cc1cc(SCc2sc(-c3ccc(C(F)(F)F)cc3)nc2C)ccc1OCC(=O)O
Procedure, shortened: as §1

doramapimod = compound: Cc1ccc(-n2nc(C(C)(C)C)cc2NC(=O)Nc2ccc(OCCN3CCOCC3)c3ccccc23)cc1 [doramapimod]
Procedure, shortened: as §1

ispinesib = compound: Cc1ccc(C(=O)N(CCCN)[C@@H](c2nc3cc(Cl)ccc3c(=O)n2Cc2ccccc2)C(C)C)cc1 [ispinesib]
Procedure, shortened: as §1

Sequence of UniProt Q9Y6R0 (Q9Y6R0 whole entry, looked up): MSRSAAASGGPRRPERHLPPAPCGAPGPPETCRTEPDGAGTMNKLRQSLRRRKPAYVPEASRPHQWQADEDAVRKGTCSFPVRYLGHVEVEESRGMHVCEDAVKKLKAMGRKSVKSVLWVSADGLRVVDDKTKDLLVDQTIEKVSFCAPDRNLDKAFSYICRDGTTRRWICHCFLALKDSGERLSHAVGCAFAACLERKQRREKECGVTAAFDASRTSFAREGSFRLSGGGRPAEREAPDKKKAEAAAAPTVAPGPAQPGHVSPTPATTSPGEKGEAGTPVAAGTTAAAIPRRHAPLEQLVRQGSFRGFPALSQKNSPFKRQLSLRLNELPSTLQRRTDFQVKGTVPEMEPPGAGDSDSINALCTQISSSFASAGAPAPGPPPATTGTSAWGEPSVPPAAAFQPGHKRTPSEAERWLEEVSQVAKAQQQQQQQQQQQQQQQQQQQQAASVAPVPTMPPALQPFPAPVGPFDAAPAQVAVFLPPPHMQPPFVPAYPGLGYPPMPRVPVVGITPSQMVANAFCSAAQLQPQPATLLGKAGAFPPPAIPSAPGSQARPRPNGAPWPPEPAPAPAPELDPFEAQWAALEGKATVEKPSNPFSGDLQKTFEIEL
Sequence of UniProt Q9H4L5 (Q9H4L5 whole entry, looked up): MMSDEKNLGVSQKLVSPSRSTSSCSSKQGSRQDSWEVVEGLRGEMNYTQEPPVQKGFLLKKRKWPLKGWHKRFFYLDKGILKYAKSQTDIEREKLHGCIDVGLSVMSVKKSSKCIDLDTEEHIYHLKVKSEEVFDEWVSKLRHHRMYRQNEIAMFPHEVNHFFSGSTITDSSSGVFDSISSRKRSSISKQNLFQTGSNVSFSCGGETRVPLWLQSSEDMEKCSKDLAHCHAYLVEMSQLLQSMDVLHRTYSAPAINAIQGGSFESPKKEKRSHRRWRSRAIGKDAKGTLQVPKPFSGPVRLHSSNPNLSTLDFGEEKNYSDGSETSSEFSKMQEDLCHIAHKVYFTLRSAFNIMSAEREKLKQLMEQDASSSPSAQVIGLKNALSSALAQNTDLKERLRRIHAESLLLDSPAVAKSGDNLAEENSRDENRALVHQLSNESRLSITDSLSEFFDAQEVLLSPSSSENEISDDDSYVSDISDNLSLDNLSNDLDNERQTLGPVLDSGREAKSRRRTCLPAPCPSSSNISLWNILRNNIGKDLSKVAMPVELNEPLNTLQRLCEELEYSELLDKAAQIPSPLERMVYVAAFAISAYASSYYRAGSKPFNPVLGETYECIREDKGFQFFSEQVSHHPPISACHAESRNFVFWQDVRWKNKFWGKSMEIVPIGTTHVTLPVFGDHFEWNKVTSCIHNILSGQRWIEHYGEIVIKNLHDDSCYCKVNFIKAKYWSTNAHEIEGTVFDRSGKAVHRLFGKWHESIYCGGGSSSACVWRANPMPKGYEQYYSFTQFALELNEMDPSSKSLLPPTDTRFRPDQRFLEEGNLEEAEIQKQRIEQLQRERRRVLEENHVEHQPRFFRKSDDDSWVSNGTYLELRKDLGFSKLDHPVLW
Sequence of UniProt P68402 (P68402 whole entry, looked up): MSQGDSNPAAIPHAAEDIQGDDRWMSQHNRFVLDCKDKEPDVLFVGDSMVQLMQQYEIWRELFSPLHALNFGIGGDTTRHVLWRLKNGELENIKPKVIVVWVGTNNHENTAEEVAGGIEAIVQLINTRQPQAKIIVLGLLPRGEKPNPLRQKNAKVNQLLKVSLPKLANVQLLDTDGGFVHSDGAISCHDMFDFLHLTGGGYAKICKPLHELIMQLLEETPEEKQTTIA
Sequence of UniProt O75607 (O75607 whole entry, looked up): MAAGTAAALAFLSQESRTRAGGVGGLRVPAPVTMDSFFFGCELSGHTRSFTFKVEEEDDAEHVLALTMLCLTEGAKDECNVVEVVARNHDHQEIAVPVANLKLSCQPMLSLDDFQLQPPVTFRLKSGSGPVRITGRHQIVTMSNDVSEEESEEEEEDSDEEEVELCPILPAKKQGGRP
Sequence of UniProt O15118 (O15118 whole entry, looked up): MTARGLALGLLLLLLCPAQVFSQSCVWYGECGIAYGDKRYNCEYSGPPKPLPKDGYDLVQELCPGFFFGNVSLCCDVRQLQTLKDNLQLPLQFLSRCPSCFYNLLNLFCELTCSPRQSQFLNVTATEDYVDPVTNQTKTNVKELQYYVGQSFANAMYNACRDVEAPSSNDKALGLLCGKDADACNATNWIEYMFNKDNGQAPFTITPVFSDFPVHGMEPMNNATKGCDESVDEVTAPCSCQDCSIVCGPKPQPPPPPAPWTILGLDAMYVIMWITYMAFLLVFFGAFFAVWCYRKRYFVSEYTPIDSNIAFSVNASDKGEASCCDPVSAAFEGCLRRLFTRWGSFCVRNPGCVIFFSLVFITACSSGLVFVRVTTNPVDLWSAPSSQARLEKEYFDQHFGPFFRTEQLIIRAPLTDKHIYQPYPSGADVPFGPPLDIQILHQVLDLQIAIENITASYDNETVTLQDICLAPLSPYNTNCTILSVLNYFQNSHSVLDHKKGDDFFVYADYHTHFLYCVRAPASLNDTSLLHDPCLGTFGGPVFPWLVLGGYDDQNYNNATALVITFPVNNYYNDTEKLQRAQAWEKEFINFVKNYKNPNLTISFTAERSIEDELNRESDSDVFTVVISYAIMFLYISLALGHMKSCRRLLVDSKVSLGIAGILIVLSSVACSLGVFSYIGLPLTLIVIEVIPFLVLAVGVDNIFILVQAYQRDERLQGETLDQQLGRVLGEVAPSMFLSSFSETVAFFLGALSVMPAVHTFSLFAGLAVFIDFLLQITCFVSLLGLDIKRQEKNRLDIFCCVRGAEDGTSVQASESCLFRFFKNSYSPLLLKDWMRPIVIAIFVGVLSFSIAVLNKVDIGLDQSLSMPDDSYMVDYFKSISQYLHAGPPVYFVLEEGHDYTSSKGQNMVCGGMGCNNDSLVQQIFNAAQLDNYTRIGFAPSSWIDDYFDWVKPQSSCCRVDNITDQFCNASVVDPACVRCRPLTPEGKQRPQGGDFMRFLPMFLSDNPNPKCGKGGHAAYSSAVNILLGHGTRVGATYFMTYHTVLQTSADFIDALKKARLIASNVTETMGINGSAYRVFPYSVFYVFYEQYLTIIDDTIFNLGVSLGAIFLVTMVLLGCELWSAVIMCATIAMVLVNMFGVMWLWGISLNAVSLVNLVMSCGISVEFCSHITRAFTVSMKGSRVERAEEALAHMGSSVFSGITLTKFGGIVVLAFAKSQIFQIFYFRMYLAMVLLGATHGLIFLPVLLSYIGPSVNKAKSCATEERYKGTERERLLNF
Sequence of UniProt O00217 (O00217 whole entry, looked up): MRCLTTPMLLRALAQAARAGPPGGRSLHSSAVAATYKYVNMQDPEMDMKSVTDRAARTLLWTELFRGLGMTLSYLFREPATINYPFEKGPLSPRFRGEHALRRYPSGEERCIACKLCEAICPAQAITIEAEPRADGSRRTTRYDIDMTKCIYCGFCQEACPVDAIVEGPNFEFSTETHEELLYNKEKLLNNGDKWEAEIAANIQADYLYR
Sequence of UniProt Q9BSU3 (Q9BSU3 whole entry, looked up): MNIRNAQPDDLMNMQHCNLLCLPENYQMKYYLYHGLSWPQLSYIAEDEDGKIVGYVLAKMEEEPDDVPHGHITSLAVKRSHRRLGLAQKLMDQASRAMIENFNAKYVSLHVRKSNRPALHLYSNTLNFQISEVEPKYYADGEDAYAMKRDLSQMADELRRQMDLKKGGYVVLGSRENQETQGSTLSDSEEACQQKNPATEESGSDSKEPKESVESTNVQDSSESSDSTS
Sequence of UniProt O14950 (O14950 whole entry, looked up): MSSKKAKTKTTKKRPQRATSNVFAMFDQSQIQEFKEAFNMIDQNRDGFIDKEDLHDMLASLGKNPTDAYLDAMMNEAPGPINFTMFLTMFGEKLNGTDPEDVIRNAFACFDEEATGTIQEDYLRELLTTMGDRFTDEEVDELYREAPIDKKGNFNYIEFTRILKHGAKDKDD
Sequence of UniProt Q9Y605 (Q9Y605 whole entry, looked up): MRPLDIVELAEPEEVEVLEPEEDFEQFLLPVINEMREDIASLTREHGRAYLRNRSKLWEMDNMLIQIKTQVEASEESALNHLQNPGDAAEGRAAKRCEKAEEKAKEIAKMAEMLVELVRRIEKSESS
Sequence of UniProt Q9BS92 (Q9BS92 whole entry, looked up): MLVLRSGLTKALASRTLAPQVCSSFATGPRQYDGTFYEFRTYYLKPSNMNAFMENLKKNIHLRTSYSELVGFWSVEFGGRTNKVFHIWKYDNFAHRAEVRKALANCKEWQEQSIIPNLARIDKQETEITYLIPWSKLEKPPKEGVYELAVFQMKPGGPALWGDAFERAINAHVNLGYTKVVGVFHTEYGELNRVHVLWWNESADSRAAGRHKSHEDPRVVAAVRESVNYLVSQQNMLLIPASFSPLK
Sequence of UniProt Q86VX9 (Q86VX9 whole entry, looked up): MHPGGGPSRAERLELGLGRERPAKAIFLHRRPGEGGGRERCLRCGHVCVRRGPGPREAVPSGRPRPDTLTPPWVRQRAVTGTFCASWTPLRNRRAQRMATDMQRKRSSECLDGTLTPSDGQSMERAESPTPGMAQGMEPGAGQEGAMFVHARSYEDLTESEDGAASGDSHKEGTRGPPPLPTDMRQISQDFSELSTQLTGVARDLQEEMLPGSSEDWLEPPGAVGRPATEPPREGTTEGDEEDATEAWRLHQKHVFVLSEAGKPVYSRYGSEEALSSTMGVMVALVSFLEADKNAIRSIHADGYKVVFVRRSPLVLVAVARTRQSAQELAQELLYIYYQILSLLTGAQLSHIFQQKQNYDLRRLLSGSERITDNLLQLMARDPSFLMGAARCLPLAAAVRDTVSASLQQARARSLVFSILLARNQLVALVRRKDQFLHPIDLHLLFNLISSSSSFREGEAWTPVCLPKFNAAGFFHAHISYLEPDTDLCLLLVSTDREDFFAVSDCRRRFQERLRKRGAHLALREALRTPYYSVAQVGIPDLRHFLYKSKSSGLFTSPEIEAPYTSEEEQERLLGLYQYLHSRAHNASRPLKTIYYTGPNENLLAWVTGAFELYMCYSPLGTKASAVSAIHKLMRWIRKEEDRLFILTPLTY
Sequence of UniProt O00483 (O00483 whole entry, looked up): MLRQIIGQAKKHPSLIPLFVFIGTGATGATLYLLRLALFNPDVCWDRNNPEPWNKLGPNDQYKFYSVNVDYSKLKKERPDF

| Target | log2 fold change [1] | log2 fold change (crizotinib) | log2 fold change [2] | log2 fold change [3] | log2 fold change (duvelisib) | log2 fold change (gandotinib) | log2 fold change (tozasertib) | log2 fold change [4] | log2 fold change (doramapimod) | log2 fold change (ispinesib) |
| --- | --- | --- | --- | --- | --- | --- | --- | --- | --- | --- |
| PAFAH1B2 (UniProt P68402) | 0.016 | -0.017 | -0.13 | -0.054 | 0.086 | 0.16 | -0.072 | -0.066 | 0.022 | -0.002 |
| NUP107 (UniProt P57740) | 0.101 | -0.067 | -0.083 | -0.062 | 0.031 | -0.229 | 0.028 | 0.093 | 0.11 | -0.018 |
| NMD3 (UniProt Q96D46) | 0.094 | 0.003 | 0.122 | -0.179 | 0.064 | 0.007 | -0.007 | 0.03 | -0.013 | 0.139 |
| PAAF1 (UniProt Q9BRP4) | -0.003 | -0.003 | 0.078 | -0.071 | 0 | -0.035 | -0.042 | 0.018 | -0.022 | 0.047 |
| NEK3 (UniProt P51956) | -0.086 | 0.08 | 0.19 | -0.19 | -0.032 | 0.103 | 0.083 | 0.05 | -0.014 | -0.006 |
| MRPS15 (UniProt P82914) | 0.09 | -0.092 | 0.022 | 0.072 | -0.011 | -0.053 | -0.046 | 0.067 | 0.042 | -0.318 (active) |
| NDUFS8 (UniProt O00217) | 0.021 | -0.182 | 0.143 | -0.027 | 0.055 | -0.168 | -0.011 | 0.021 | -0.043 | -0.158 |
| NECTIN2 isoform 2 (UniProt Q92692) | -0.059 | 0.062 | -0.2 |  | -0.248 | -0.206 |  | -0.149 | -0.086 | 0.198 |
| NASP (UniProt P49321) | 0.005 | 0.063 | 0.045 | -0.061 | 0.08 | -0.066 | 0.105 | 0.013 | -0.053 | 0.06 |
| MKRN2 (UniProt Q9H000) | -0.035 | -0.094 | -0.077 | 0.117 | -0.111 | 0.221 | 0.085 | 0.076 | -0.005 | -0.161 |
| NIPSNAP3B (UniProt Q9BS92) | 0.03 | 0.053 |  | 0.015 | -0.18 | 0.082 | -0.045 | 0.039 | -0.102 |  |
| NUDT7 (UniProt P0C024) | 0.03 | 0.004 | 0.248 |  |  | -0.23 | 0.165 |  | 0.011 | -0.157 |
| MON1A (UniProt Q86VX9) | 0.049 | -0.559 (active) | 0.057 |  | -0.012 | 0.116 | -0.111 | 0.011 | 0.045 | -0.153 |
| MSTO1 (UniProt Q9BUK6) | -0.014 | -0.081 | 0.09 | 0.025 | 0.009 | -0.003 | 0.02 | 0.009 | 0.027 | -0.053 |
| MYLK (UniProt Q15746) | 0.279 | 0.027 |  | 0.107 | 0.009 | -0.018 | 0.327 | 0.04 | 1.42 (active) | -0.054 |
| NPC1 (UniProt O15118) | 0.016 | -0.132 | 0.024 | -0.102 | 0.043 | 0.015 | -0.04 | -0.038 | -0.087 | -0.148 |

| Target | log2 fold change [1] | log2 fold change (crizotinib) | log2 fold change [2] | log2 fold change [3] | log2 fold change (duvelisib) | log2 fold change (gandotinib) | log2 fold change (tozasertib) | log2 fold change [4] | log2 fold change (doramapimod) | log2 fold change (ispinesib) |
| --- | --- | --- | --- | --- | --- | --- | --- | --- | --- | --- |
| NPM3 (UniProt O75607) | -0.125 | 0.001 |  | -0.043 | 0.022 | 0.109 | -0.034 | -0.011 | 0.024 | 0.022 |
| NUMBL (UniProt Q9Y6R0) | 0.13 | -0.021 | 0.056 | 0.044 | 0.07 | -0.025 |  | 0.108 | 0.109 | -0.187 |
| MRFAP1 (UniProt Q9Y605) | -0.066 | -0.142 |  | -0.048 | 0.072 | -0.014 | 0.027 | -0.023 | 0.045 | 0.016 |
| MSL1 (UniProt Q68DK7) | 0.092 | 0 | 0.049 |  | 0.195 | 0.31 |  | -0.162 | -0.054 | -0.078 |
| MRPS21 (UniProt P82921) | 0.146 | -0.128 | 0.07 | 0.209 | 0.155 |  | 0.004 | 0.16 | 0.037 | -0.239 |
| NCK1 (UniProt P16333) | -0.077 | -0.449 | 0.171 | 0.162 | -0.135 |  | 0.061 | 0.076 | -0.008 | -0.173 |
| OSBPL3 (UniProt Q9H4L5) | 0.245 | -0.017 | -0.416 | 0.572 | -0.098 |  | 0.198 | 0.063 | 0.189 | -0.36 |
| MT-ND1 (UniProt P03886) | -0.011 | -0.179 | 0.287 | -0.039 | 0.241 |  | 0.105 | -0.081 | 0.056 | 0.178 |
| MRPS5 (UniProt P82675) | 0.123 | -0.061 | 0.125 | 0.169 | 0.016 | -0.08 | -0.065 | 0.131 | 0.071 | -0.451 (active) |
| NDUFB1 (UniProt O75438) | 0.06 | 0.019 | 0.105 | 0.044 |  | -0.27 | 0.001 |  | -0.044 |  |
| NAA11 (UniProt Q9BSU3) | 0.027 | -0.065 | 0.006 | 0.086 | -0.015 |  | 0.007 | 0.114 | -0.037 | -0.009 |
| NAT14 (UniProt Q8WUY8) | 0.006 | -0.228 | -0.019 | -0.119 | 0.03 |  | -0.063 | 0 | -0.02 | -0.418 (active) |
| MYL12B (UniProt O14950) | -0.016 | -0.004 | 0.019 | -0.32 (active) | 0.088 | 0.058 | 0.005 | -0.003 | 0.025 | 0.097 |
| NDUFA12 (UniProt Q9UI09) | 0.107 | -0.033 | 0.025 | 0.015 | 0.033 | -0.206 | -0.048 | 0.115 | 0.03 | -0.385 (active) |
| NDUFA4 (UniProt O00483) | -0.045 | 0.138 | 0.162 | -0.055 | 0.142 | -0.099 | 0.025 | 0.022 | 0.034 | 0.204 |
| MRPS2 (UniProt Q9Y399) | -0.043 | 0.078 | 0.032 | 0.048 | -0.003 | -0.117 | 0.027 | 0.022 | -0.049 | -0.352 (active) |
